Reference: PubChem BioAssay (NCI)
Where “and” joins values, the source holds several entries; their conditions need not be identical. Equal values may be shown once. This is part of a sample that, as a whole, favours compounds with a hit. Of some 83,000 tested, about 20% had one in any assay.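 Activity criterion: percent growth below 10, measured after cells in 96-well plates were exposed to a single compound concentration for 48 hours.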 Calls of active or inactive are those of the source.

What was measured:
Assay in all cases: NCI-60 one-dose screen, 48 h (100 = growth as untreated, 0 = no growth, -100 = all killed)
Settings in all cases: 10 µM unless noted
HCT-15 colon = test system: HCT-15 colon
HT29 colon = test system: HT29 colon
SNB-75 CNS = test system: SNB-75 CNS
SNB-19 CNS = test system: SNB-19 CNS
U251 CNS = test system: U251 CNS
PC-3 prostate = test system: PC-3 prostate
SK-MEL-5 melanoma = test system: SK-MEL-5 melanoma
UACC-62 melanoma = test system: UACC-62 melanoma
SK-MEL-28 melanoma = test system: SK-MEL-28 melanoma
LOX IMVI melanoma = test system: LOX IMVI melanoma

Row | Compound | growth (HCT-15 colon) | growth (HT29 colon) | growth (SNB-75 CNS) | growth (SNB-19 CNS) | growth (U251 CNS) | growth (PC-3 prostate) | growth (SK-MEL-5 melanoma) | growth (UACC-62 melanoma) | growth (SK-MEL-28 melanoma) | growth (LOX IMVI melanoma)
1 | CC(=O)c1cc2ccccc2o1 | 99.6% (inactive) | 95.4% (inactive) | 101% (inactive) | 108% (inactive) | 109% (inactive) | 99.9% (inactive) | 101% (inactive) | 102% (inactive) | 96.6% (inactive) | –
2 | O=C(O)c1cccc(Br)c1 | 108% (inactive) and 102% (inactive) | 101% (inactive) and 94.4% (inactive) | 91.5% (inactive) and 99.7% (inactive) | 108% (inactive) and 105% (inactive) | 103% (inactive) and 90.7% (inactive) | 95% (inactive) and 97.6% (inactive) | 104% (inactive) and 109% (inactive) | 103% (inactive) and 102% (inactive) | 112% (inactive) and 115% (inactive) | 95.8% (inactive) and 99.3% (inactive)
3 | CCCC(=O)Oc1ccc(CC)cc1 | 99.5% (inactive) | 108% (inactive) | 88.8% (inactive) | 109% (inactive) | 98.4% (inactive) | 101% (inactive) | 106% (inactive) | 105% (inactive) | 117% (inactive) | 97.8% (inactive)
4 | OC(CC(c1ccccc1)c1cccc2ccccc12)(c1ccccc1)c1ccccc1 (stereo not given) | 78.9% (inactive) and 68.3% (inactive) | 68.2% (inactive) and 52.6% (inactive) | 103% (inactive) and 74.6% (inactive) | 95.5% (inactive) and 94.7% (inactive) | 90.4% (inactive) and 87.7% (inactive) | 60.6% (inactive) and 56.4% (inactive) | 88.3% (inactive) and 95.5% (inactive) | 76.7% (inactive) and 79.4% (inactive) | 95.8% (inactive) and 100% (inactive) | –
5 | Cc1ccc(N)cc1S(=O)(=O)O | 107% (inactive) and 113% (inactive) | 95.3% (inactive) and 124% (inactive) | 97.3% (inactive) | 107% (inactive) and 108% (inactive) | 106% (inactive) and 103% (inactive) | 98.9% (inactive) | 112% (inactive) and 109% (inactive) | 105% (inactive) and 108% (inactive) | 109% (inactive) and 113% (inactive) | –
6 | O=C1C=CC[C@H](/C=C/c2ccccc2)O1 | 33.4% (inactive) and -52.8% (active) | 29.8% (inactive) and 28.4% (inactive) | 53.8% (inactive) and 70.9% (inactive) | 66.3% (inactive) and 17.5% (inactive) | 12.8% (inactive) and -30% (active) | 20.2% (inactive) and 13% (inactive) | 31.7% (inactive) and -11.8% (active) | 81.7% (inactive) and 6.21% (active) | 40.3% (inactive) and -22.5% (active) | –
7 | CC(C)(C)C1=CC(=O)C(C(C)(C)C)=CC1=O | 97.9% (inactive) and 105% (inactive) | 109% (inactive) and 99.8% (inactive) | 104% (inactive) and 96.6% (inactive) | 86.2% (inactive) and 101% (inactive) | 96.2% (inactive) and 94.2% (inactive) | 90.8% (inactive) and 101% (inactive) | 93.5% (inactive) and 108% (inactive) | 87.1% (inactive) and 99.6% (inactive) | 114% (inactive) and 109% (inactive) | –
8 | Nc1ccc(Cl)c(S(=O)(=O)O)c1 | 101% (inactive) | 105% (inactive) | 93.3% (inactive) | 94.4% (inactive) | 99.8% (inactive) | 108% (inactive) | 101% (inactive) | 102% (inactive) | 106% (inactive) | –
9 | O=C1C=CC(n2cc(F)c(=O)[nH]c2=O)O1 (stereo not given) | 57.8% (inactive) | 39.4% (inactive) | 79.8% (inactive) | 79% (inactive) | 82.2% (inactive) | 92.9% (inactive) | 60.4% (inactive) | 44.5% (inactive) | 75.1% (inactive) | –
10 | CC1OS(=O)OC1C (stereo not given) | 94% (inactive) and 98.6% (inactive) | 88.7% (inactive) and 104% (inactive) | 92.6% (inactive) and 94.7% (inactive) | 101% (inactive) | 100% (inactive) and 101% (inactive) | 100% (inactive) and 97.5% (inactive) | 99.9% (inactive) and 98% (inactive) | 95.5% (inactive) and 89.8% (inactive) | 109% (inactive) and 103% (inactive) | –
11 | O=C1C=CC(=O)N1Cc1ccco1 | 11.6% (inactive) | 34.1% (inactive) | 101% (inactive) | 91% (inactive) | 81.4% (inactive) | 81.6% (inactive) | 86.4% (inactive) | 86.4% (inactive) | 113% (inactive) | –
12 | COc1ccc2oc3cc(NCCN(C)C)ccc3c(=O)c2c1 | 90.6% (inactive) and 67% (inactive) | 69.8% (inactive) and 53% (inactive) | 87.2% (inactive) and 81.5% (inactive) | 92.7% (inactive) and 76.1% (inactive) | 76.7% (inactive) | 83.6% (inactive) and 70.9% (inactive) | 93.3% (inactive) and 75.5% (inactive) | 100% (inactive) and 101% (inactive) | 96.1% (inactive) and 91.3% (inactive) | –
13 | CC(=O)Nc1ccc2oc(=O)ccc2c1 | 107% (inactive) | 106% (inactive) | 89% (inactive) | 102% (inactive) | 108% (inactive) | 100% (inactive) | 97.8% (inactive) | 93.9% (inactive) | 115% (inactive) | 99.7% (inactive)
14 | CCOC(=O)C1=CC(=O)CC(C)(C)O1 | 101% (inactive) and 103% (inactive) | 92.6% (inactive) and 101% (inactive) | 116% (inactive) | 104% (inactive) and 109% (inactive) | 104% (inactive) and 99.9% (inactive) | 88.7% (inactive) and 105% (inactive) | 112% (inactive) | 104% (inactive) and 106% (inactive) | 119% (inactive) and 120% (inactive) | –
15 | O=C(OCc1ccccc1)c1ccccc1 | 114% (inactive) and 103% (inactive) | 114% (inactive) and 87.8% (inactive) | 98.7% (inactive) | 101% (inactive) and 92.1% (inactive) | 99.8% (inactive) and 105% (inactive) | 107% (inactive) and 85.4% (inactive) | 104% (inactive) and 101% (inactive) | 92.6% (inactive) and 102% (inactive) | 106% (inactive) and 120% (inactive) | 96.2% (inactive)
16 | COC(=O)c1cc(C(=O)OC)cc([N+](=O)[O-])c1 | 105% (inactive) | 111% (inactive) | 72.5% (inactive) | 118% (inactive) | 94.4% (inactive) | 98.7% (inactive) | 109% (inactive) | 102% (inactive) | 108% (inactive) | 104% (inactive)
17 | COCCCNC1=C(C#N)C(=O)NC(c2cccs2)S1 (stereo not given) | 98.2% (inactive) | 99.9% (inactive) | 83.2% (inactive) | 94.4% (inactive) | 100% (inactive) | 100% (inactive) | 95.3% (inactive) | 91.7% (inactive) | 113% (inactive) | 105% (inactive)
18 | O=[N+]([O-])c1ccc(NC(c2ccccc2)c2ccc3cccnc3c2O)cc1 (stereo not given) | 32.5% (inactive) | 26% (inactive) | 47.3% (inactive) | 21.2% (inactive) | 12.3% (inactive) | 30.3% (inactive) | -1.02% (active) | -4.08% (active) | 27.7% (inactive) | –
19 | O=c1[nH]c(=O)c2[nH]c(=O)[nH]c2[nH]1 | 99% (inactive) | 105% (inactive) | 89.8% (inactive) | 103% (inactive) | 101% (inactive) | 96.2% (inactive) | 100% (inactive) | 99.8% (inactive) | 98.9% (inactive) | –
20 | Clc1ccc2sc(-c3ccccc3)nc2c1 | 100% (inactive) | 95.1% (inactive) | 67.7% (inactive) | 97.6% (inactive) | 105% (inactive) | 88% (inactive) | 91% (inactive) | 86.2% (inactive) | 106% (inactive) | –
21 | O=C1CCC(=O)N1CC1CC2CCC1C2 (stereo not given) | 107% (inactive) and 104% (inactive) | 103% (inactive) and 95.8% (inactive) | 87.2% (inactive) and 73.1% (inactive) | 101% (inactive) and 90.3% (inactive) | 91.7% (inactive) and 100% (inactive) | 94.1% (inactive) and 104% (inactive) | 110% (inactive) and 92.6% (inactive) | 96.5% (inactive) and 88.5% (inactive) | 109% (inactive) and 103% (inactive) | 101% (inactive) and 96.2% (inactive)
22 | Cn1c(N)c(N=O)c(=O)n(C)c1=O | 105% (inactive) and 101% (inactive) | 111% (inactive) and 90.2% (inactive) | 86.9% (inactive) and 92.6% (inactive) | 99.8% (inactive) and 102% (inactive) | 92.9% (inactive) and 101% (inactive) | 96.2% (inactive) and 96.9% (inactive) | 137% (inactive) and 99.6% (inactive) | 103% (inactive) and 93.1% (inactive) | 104% (inactive) and 100% (inactive) | –
23 | COc1ccc(CCn2cnn3c(=O)c4ccccc4nc3c2=O)cc1OC | 104% (inactive) and 109% (inactive) | 106% (inactive) and 104% (inactive) | 103% (inactive) and 135% (inactive) | 104% (inactive) and 96.6% (inactive) | 101% (inactive) and 104% (inactive) | 102% (inactive) and 98.7% (inactive) | 101% (inactive) and 97% (inactive) | 111% (inactive) and 102% (inactive) | 109% (inactive) and 125% (inactive) | 98% (inactive)
